LYPLA1 inh – LYPLA1 inhibitors, primary screen, counter-screen for PME1 inhibitor project, biochemical, fluorescence polarization, FP-Rh probe ABPP | inhibition, % at 5.9 µM | AID 2174, 2009 | recombinant LYPLA1 | Acyl-protein thioesterase 1 (Homo sapiens), O75608 | 0.16% of 320,000 active;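 active = inhibition above the mean of all tested compounds plus 3 SD, set per campaign, cut at about 14% in these data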;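 also: inhibitors block serine hydrolase probe labeling of LYPLA1 so polarization falls; 0% = enzyme with DMSO and 100% = wells lacking LYPLA1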
PME-1 inh – PME-1 inhibitors via competitive probe labeling, primary screen, biochemical, fluorescence polarization, FP-Rh probe, HTS. Protein phosphatase methylesterase 1 (Homo sapiens), Q9Y570. recombinant PME-1. inhibition, % at 5.9 µM. 0.53% of 320,000 active;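 active = inhibition above the campaign mean of all compounds plus 3 SD, cut at about 26% in these data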;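 also: competitive labeling of PME-1 active site by serine hydrolase directed probe; 0% = PME-1 with DMSO and 100% = wells lacking PME-1 enzyme; inhibitors block probe labeling so polarization falls and inhibition rises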
GSTO1 counter – inhibitors of recombinant GSTO1, primary screen, counter-screen for RBBP9 inhibitor project, biochemical, fluorescence polarization; AID 1974, 2009; activity-based probe fluorescence polarization; 1.1% of 300,000 active; inhibition, % at 5.96 µM;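 active = inhibition above the campaign mean inhibition plus 3 SD, cut at about 35% in these data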;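 also: 0% = GSTO1-1 with DMSO and 100% = wells lacking GSTO1-1 enzyme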
Fam108B counter – mouse Fam108B serine hydrolase inhibitors, primary screen, counter-screen for RBBP9 inhibitor project, biochemical, fluorescence polarization; recombinant Fam108B, FP-Rh probe fluorescence polarization; inhibition, % at 9.51 µM; 0.33% of 300,000 active; AID 1947, 2009;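 active = inhibition above the screen mean inhibition plus 3 SD, computed separately per campaign, cut at about 18% in these data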;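 also: inhibitors lower polarization as less probe binds the enzyme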
PAD4 inh – human PAD4 inhibitors, primary screen, biochemical, fluorescence polarization, 1536-well format | Protein-arginine deiminase type-4 (Homo sapiens), Q9UM07 | inhibition, % at 6.36 µM | AID 485272, 2010 | 0.41% of 330,000 active | recombinant PAD4, RCA probe fluorescence polarization;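 active = percent inhibition above a cutoff equal to the mean of all tested compounds plus 3 SD, cut at about 15% in these data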;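 also: 0% = PAD4 with RCA probe and DMSO and 100% = probe without PAD4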
Target sequence (Q9UM07 whole entry, looked up): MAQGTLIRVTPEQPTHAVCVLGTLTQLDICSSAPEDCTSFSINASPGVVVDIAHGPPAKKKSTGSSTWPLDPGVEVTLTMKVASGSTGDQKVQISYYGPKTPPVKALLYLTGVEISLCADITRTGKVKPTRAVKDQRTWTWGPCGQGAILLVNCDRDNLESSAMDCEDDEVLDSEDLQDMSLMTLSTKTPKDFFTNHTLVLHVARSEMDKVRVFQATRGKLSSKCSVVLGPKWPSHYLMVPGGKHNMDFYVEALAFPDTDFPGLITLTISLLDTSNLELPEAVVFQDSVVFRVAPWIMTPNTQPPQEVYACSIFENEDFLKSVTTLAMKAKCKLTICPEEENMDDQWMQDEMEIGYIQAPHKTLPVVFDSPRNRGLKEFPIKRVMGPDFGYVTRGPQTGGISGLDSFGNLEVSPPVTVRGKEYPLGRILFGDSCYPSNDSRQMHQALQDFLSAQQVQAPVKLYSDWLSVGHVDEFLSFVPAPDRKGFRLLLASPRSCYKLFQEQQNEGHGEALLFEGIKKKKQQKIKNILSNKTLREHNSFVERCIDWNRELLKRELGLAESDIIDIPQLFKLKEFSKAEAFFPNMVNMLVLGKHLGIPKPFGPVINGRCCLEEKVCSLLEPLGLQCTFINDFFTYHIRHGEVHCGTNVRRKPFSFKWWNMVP
LYPLA2 inh – LYPLA2 inhibitors, primary screen, counter-screen for PME1 inhibitor project, biochemical, fluorescence polarization, FP-Rh probe ABPP; 0.38% of 320,000 active; AID 2177, 2009; inhibition, % at 5.9 µM; recombinant LYPLA2;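 active = inhibition above the screen-wide mean plus 3 SD, limit set per campaign, cut at about 26% in these data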;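 also: 0% = LYPLA2 with DMSO and 100% = wells lacking LYPLA2 enzyme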
Fam108b confirm – mouse Fam108b serine hydrolase inhibitors, confirmation, counter-screen for RBBP9 inhibitor project, biochemical, fluorescence polarization, triplicate; shares compounds with Fam108B counter; recombinant Fam108b, FP-Rh probe fluorescence polarization; inhibition, % at 9.51 µM; 44% of 930 active; AID 1978, 2009;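 active = inhibition above a limit from the primary screen, the mean over all compounds plus 3 SD, cut at about 19% in these data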;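 also: 0% = median of active Fam108b wells and 100% = catalytically dead S170A mutant; inhibitors free the probe so polarization falls as inhibition rises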
Fam108b inh – inhibition of mouse Fam108b by HTS hits, late-stage follow-up, biochemical, gel-based ABPP, soluble recombinant form; shares compounds with Fam108B counter; fluorophosphonate probe; inhibition, % at 20 µM; 44% of 260 active; AID 588649, 2011; in the data active = inhibition above about 40%
GSTO1 confirm – GSTO1 inhibitor hit confirmation, counter-screen for RBBP9 inhibitor project, biochemical, fluorescence polarization, triplicate; 54% of 2,400 active; shares compounds with GSTO1 counter; AID 2176, 2009; inhibition, % at 5.96 µM; recombinant GSTO1, probe fluorescence polarization;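 active = inhibition above the primary screen's cutoff, its mean inhibition plus 3 SD, cut at about 35% in these data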;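 also: loss of polarization as inhibitors block binding of rhodamine sulfonate ester activity probe; 0% = GSTO1 with DMSO and 100% = wells lacking GSTO1 enzyme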
LYPLA1 confirm – LYPLA1 inhibitors, retest, confirmation, counter-screen for PME1 inhibitor project, biochemical, fluorescence polarization, FP-Rh probe ABPP; shares compounds with LYPLA1 inh; recombinant LYPLA1; inhibition, % at 5.9 µM; 69% of 480 active; AID 2233, 2010;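 active = mean inhibition across replicates above the hit cutoff set in the primary screen, cut at about 15% in these data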;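 also: loss of FP-Rh probe labeling of LYPLA1 seen as lower polarization; 0% = LYPLA1 with DMSO and 100% = wells lacking LYPLA1 enzyme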
LYPLA2 confirm – LYPLA2 inhibitors, retest, confirmation, counter-screen for PME1 inhibitor project, biochemical, fluorescence polarization, FP-Rh probe ABPP | shares compounds with LYPLA2 inh | recombinant LYPLA2 | inhibition, % at 5.9 µM | 72% of 1,100 active | AID 2232, 2010;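 active = mean inhibition across replicates above the hit cutoff set in the primary screen, cut at about 26% in these data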;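 also: blocked labeling of the enzyme by serine hydrolase FP-Rh probe lowers polarization; 0% = enzyme with DMSO and 100% = wells lacking LYPLA2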
PAD4 FP conf – human PAD4 inhibitors, confirmation, biochemical, fluorescence polarization | 28% of 1,200 active | shares compounds with PAD4 inh | recombinant PAD4, RCA probe fluorescence polarization | inhibition, % at 6.36 µM;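 active = mean inhibition across replicates above the hit cutoff set by the earlier primary screen, cut at about 15% in these data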;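 also: inhibitors block active-site labeling by the probe so polarization falls; 0% = PAD4 with probe and DMSO and 100% = probe without PAD4 enzyme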
The depositor's hits bear a star; . = no result shown. Hits are enriched below; roughly 1.8% of the tested compounds scored in any of these assays.

SMILES	LYPLA1 inh	PME-1 inh	GSTO1 counter	Fam108B counter	PAD4 inh	LYPLA2 inh	Fam108b confirm	GSTO1 confirm	PAD4 FP conf	others
O=C(c1c[nH]c2ccccc12)C(Cl)c1ccccc1 (stereo unspecified)	-4	-2	16	-6	-3	1	.	.	.
CCCCn1c(NS(=O)(=O)c2ccccc2)c(S(=O)(=O)c2ccc(C)cc2)c2nc3ccccc3nc21	64*	28*	92*	54*	66*	56*	2	83*	-5	LYPLA1 confirm=82*;LYPLA2 confirm=91*
CC(C)N=c1cc2n(-c3ccc(Cl)cc3)c3ccccc3nc-2cc1Nc1ccc(Cl)cc1	31*	32*	7	39*	20*	43*	8	.	28*	LYPLA1 confirm=15*;LYPLA2 confirm=7
COc1ccc(NC(=O)NC2CCCCCCC2)cc1OC	1	2	-5	-6	2	2	.	.	.
Nc1cc(C(=O)O)c(N)c2c1C(=O)c1ccccc1C2=O	36*	86*	29	73*	4	53*	84*	.	.	Fam108b inh=40*;LYPLA1 confirm=31*;LYPLA2 confirm=45*
O=C1c2c(O)cc(O)cc2O[C@H](c2ccc(O)cc2)[C@H]1O	0	-1	0	-1	-2	20	.	.	.
CN(CCCNC(=O)CCC(=O)N1CCOc2ccccc21)Cc1ccccc1	0	0	-1	0	-3	-1	.	.	.
CCOC(=O)C1=C(SCC)c2cc3c(n2C1=O)CCCC3	2	8	38*	23*	5	0	14	21	.
CC(=O)N1c2ccc(S(=O)(=O)N3CCCC3)cc2CC1C(=O)NCc1ccc(N(C)C)cc1 (stereo unspecified)	0	2	1	2	-6	2	.	.	.
CC(=O)c1sc(NC(=O)CCNC(=O)c2ccco2)nc1-c1ccccc1	-3	6	-4	1	1	2	.	.	.
CC(C)N(C(=O)Nc1ccc2nsnc2c1)C(C)C	71*	32*	98*	55*	78*	73*	33*	77*	1	Fam108b inh=0;LYPLA1 confirm=10;LYPLA2 confirm=31*
Oc1ccc(Br)cc1-c1nc2cnccn2c1NC1CCCCC1	-5	7	11	11	0	-9	.	.	.
COc1ccc(-n2c(C)cc(C(=O)CN3C(=O)c4ccccc4C3=O)c2C)cc1	-5	-1	-7	0	5	15	.	.	.
Cc1ccccc1NC1=C/C(=N\S(=O)(=O)c2ccc(C(=O)O)cc2)c2ccccc2C1=O	7	36*	90*	54*	71*	32*	89*	93*	58*	Fam108b inh=30
COc1ccc(S(=O)(=O)/N=C2\C=C(Nc3ccc(O)cc3)C(=O)c3ccccc32)cc1	-10	36*	94*	28*	62*	-8	37*	89*	58*	Fam108b inh=65*
COc1cccc2sc(Nc3nnc(-c4ccccc4Cl)o3)nc12	4	22	-28	5	-5	-1	.	.	.
CCn1c(CSc2n[nH]c(N)n2)nc2cc(C(=O)O)ccc21	39*	31*	22	30*	51*	38*	41*	.	58*	Fam108b inh=0;LYPLA1 confirm=35*;LYPLA2 confirm=35*
COc1cccc2c1C(=O)c1c(O)c3c(c(O)c1C2=O)C[C@](O)(C(C)=O)C[C@H]3O[C@@H]1C[C@@H](N)[C@@H](O)[C@@H](C)O1	64*	51*	48*	43*	73*	50*	42*	40*	.	LYPLA1 confirm=64*;LYPLA2 confirm=41*
O=[N+]([O-])c1ccc(Sc2ccccc2)nc1	-2	-3	-2	4	-2	17	.	.	.
O=c1ccc2c(-c3ccccc3)c3ccc(O)cc3oc-2c1	46*	5	-3	26*	29*	41*	42*	.	63*	Fam108b inh=25;LYPLA1 confirm=33*;LYPLA2 confirm=29*
Cc1ccc(NC(=O)COC(=O)CCc2c(C)nc3ncnn3c2C)cc1	.	.	.	.	0	.	.	.	.
Cc1cnc(NC(=O)Nc2ccc(OCc3ccccc3)cc2)c(Br)c1	1	-6	3	-3	0	4	.	.	.
COC(=O)c1cc(C)nc2c1C(=O)C(=O)C=C2N1CCOCC1	72*	36*	99*	71*	72*	79*	82*	95*	67*	Fam108b inh=0;LYPLA1 confirm=91*;LYPLA2 confirm=93*
Cc1ccc(NC(=O)C2CCCN(S(=O)(=O)c3ccc(-n4cnnn4)cc3)C2)cc1 (stereo unspecified)	0	-2	4	-1	-4	6	.	.	.
COc1cccc(N=Nc2c(C)[nH]n(-c3ccccc3)c2=O)c1	1	4	1	5	-1	0	.	.	.
Cc1ccccc1NC1=C/C(=N\S(=O)(=O)c2cccs2)c2ccccc2C1=O	5	30*	92*	41*	70*	19	60*	88*	53*	Fam108b inh=60*
CCO[C@@H]1OC(C(=O)NCc2ccccc2)=C[C@H](C2CCCCC2)[C@H]1CCCO	0	6	2	2	6	6	.	.	.
CC(=O)c1ccc(OCC(=O)Nc2ccccc2C(=O)NC2CC2)cc1	-1	-36	1	10	0	-3	.	.	.
Cc1cc(NC(=O)CCC(=O)N(CC(C)C)C(C(=O)NC(C)(C)C)c2ccccc2Cl)no1 (stereo unspecified)	3	-2	0	-2	2	6	.	.	.

Source: PubChem
